# Assay results as given in the supplement of paper PMC8728848.
# The entries come from a sample that favours the strongest signals as a whole.
# B1: Crocus Lectin (Crocus vernus), Q9FVA1 (protein)
# chain: MAKSLVLSSLLLALLLAAPLASLADNNVLLTGDVLHTDNQLSFESAAFVMQGDCNLVLYNEAGGFQSNTHGRGVGCTLRLNNFGQLEIHSANSNTPVWVSLRNGIPVRGDYAAVLGPDQHVTIYGPAIWSTPAPNRHERGATVSNIPRVRNVLFSSQVMSDNAQLATRDYSLVMRDDCNLALTKGSKTNIVWESGTSGRGQHCFMRLGHTGLIEISDDRLNTVWRSNTVGQEGDYVLILQINGQAVVYGPAVWSTASPARGGASAAL
# Assays:
# Experiment in all cases: glycan array binding signal (z-score within array); higher = stronger binding
# Conditions in all cases: glycan notation: IUPAC condensed, linker removed
# [1] = target: Fuc(a1-2)Gal(b1-3)GalNAc(b1-3)Gal(a1-4)Gal(b1-4)Glc
# Summary of the method: (§1)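 Glycan array binding is given as a within-array Z-score, which can be read as non-binding when negative. The arrays, 3228 of them, came from the Consortium for Functional Glycomics database and were retained only where the protein sequence was available. Z-scores were averaged across arrays of the same protein sequence at different concentrations or buffers and across linkers.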
# [2] = target: Fuc(a1-2)Gal(b1-4)GlcNAc(b1-3)Gal(b1-4)GlcNAc(b1-3)Gal(b1-4)GlcNAc
# Summary of the method: as §1
# [3] = target: Fuc(a1-2)[GalNAc(a1-3)]Gal(b1-4)[Fuc(a1-3)]GlcNAc
# Summary of the method: as §1
# [4] = target: Fuc(a1-3)[Gal3S(b1-4)]GlcNAc
# Summary of the method: as §1
# Fuc(b1-3)GlcNAc = target: Fuc(b1-3)GlcNAc
# Summary of the method: as §1
# Gal(a1-3)Gal = target: Gal(a1-3)Gal
# Summary of the method: as §1
# Gal(b1-3)Gal = target: Gal(b1-3)Gal
# Summary of the method: as §1
# [5] = target: Gal(b1-4)GalNAc(a1-3)[Fuc(a1-2)]Gal(b1-4)GlcNAc
# Summary of the method: as §1
# Gal(b1-4)Glc = target: Gal(b1-4)Glc
# Summary of the method: as §1
# Gal(b1-4)Glc6S = target: Gal(b1-4)Glc6S
# Summary of the method: as §1
# GlcA(b1-3)Gal = target: GlcA(b1-3)Gal
# Summary of the method: as §1
# [6] = target: GlcNAc(a1-6)Gal(b1-4)GlcNAc
# Summary of the method: as §1
# [7] = target: GlcNAc(b1-4)GlcNAc(b1-4)GlcNAc
# Summary of the method: as §1
# [8] = target: GlcNAc(b1-4)[GlcNAc(b1-6)]GalNAc
# Summary of the method: as §1
# GlcNAc(b1-6)GalNAc = target: GlcNAc(b1-6)GalNAc
# Summary of the method: as §1
# [9] = target: Man(a1-2)Man(a1-3)[Man(a1-3)[Man(a1-6)]Man(a1-6)]Man(b1-4)GlcNAc(b1-4)GlcNAc
# Summary of the method: as §1
# Man(a1-3)[Man(a1-6)]Man = target: Man(a1-3)[Man(a1-6)]Man
# Summary of the method: as §1
# [10] = target: Man(a1-3)[Man(a1-6)]Man(a1-6)[Man(a1-3)]Man(b1-4)GlcNAc(b1-4)GlcNAc
# Summary of the method: as §1
# [11] = target: Man(a1-3)[Man(a1-6)]Man(b1-4)GlcNAc(b1-4)GlcNAc
# Summary of the method: as §1
# [12] = target: Neu5Ac(a2-3)Gal(b1-3)[Neu5Ac(a2-3)Gal(b1-4)]GlcNAc
# Summary of the method: as §1
# [13] = target: Neu5Ac(a2-3)Gal(b1-4)[Fuc(a1-3)]GlcNAc6S
# Summary of the method: as §1
binder,measurement,setting,value
B1,glycan array binding signal (z-score),[1],-0.162
same,glycan array binding signal (z-score),[2],-0.146
same,glycan array binding signal (z-score),[3],-0.159
same,glycan array binding signal (z-score),[4],-0.187
same,glycan array binding signal (z-score),Fuc(b1-3)GlcNAc,-0.163
same,glycan array binding signal (z-score),Gal(a1-3)Gal,-0.177
same,glycan array binding signal (z-score),Gal(b1-3)Gal,-0.192
same,glycan array binding signal (z-score),[5],-0.195
same,glycan array binding signal (z-score),Gal(b1-4)Glc,-0.152
same,glycan array binding signal (z-score),Gal(b1-4)Glc6S,-0.165
same,glycan array binding signal (z-score),GlcA(b1-3)Gal,-0.179
same,glycan array binding signal (z-score),[6],-0.196
same,glycan array binding signal (z-score),[7],-0.156
same,glycan array binding signal (z-score),[8],-0.187
same,glycan array binding signal (z-score),GlcNAc(b1-6)GalNAc,-0.175
same,glycan array binding signal (z-score),[9],3.76
same,glycan array binding signal (z-score),Man(a1-3)[Man(a1-6)]Man,7.87
same,glycan array binding signal (z-score),[10],7.04
same,glycan array binding signal (z-score),[11],6.62
same,glycan array binding signal (z-score),[12],-0.169
same,glycan array binding signal (z-score),[13],-0.195
